Data: PubChem BioAssay AID1159580 (chemical genetic matrix, 2015)
Several values for one entry are separate records, joined by “and”; a condition that tells them apart may be missing. Equal values may be shown once. The whole screen tested about 5,500 compounds, of which about 2,000 (36%) were called active. Another 18% or so got no clear call; they are omitted. Rule as the data show it: active = normalized growth mostly below about 0.91 (no sharp cut-off); inconclusive = no clear call, values can overlap the other calls; inactive = mostly above about 0.92. Some of the results follow.

Assay: chemical genetic growth profiling, strain panel (AID 1159580);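 also: tested at 20 µM; growth read once vehicle control cultures reached saturation at 30 °C; 1 = growth at the plate median or of vehicle wells; lower values mean less growth of the strain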
Details: S. cerevisiae deletion strains, growth OD
[1] = locus YHR030C, strain SLT2, stronger effect = lower value
[2] = locus YHR079C, strain IRE1, stronger effect = lower value
[3] = locus YJL095W, strain BCK1, stronger effect = lower value
[4] = locus YJR066W, strain TOR1, stronger effect = lower value
[5] = locus YLR113W, strain HOG1, stronger effect = lower value
[6] = locus YNL183C, strain NPR1, stronger effect = lower value
[7] = locus YOR231W, strain MKK1, stronger effect = lower value
[8] = locus YPL256C, strain CLN2, stronger effect = lower value

Measured: normalized growth

O=C(O)CCCO
inactive: [1] 1.05 | [2] 1.05 | [3] 1.01 | [4] 0.976 | [5] 1.02 | [6] 0.983 | [7] 1.02 | [8] 1.01

O=C(O)CCCCCCCCCCCCC1C=CCC1 (stereo unspecified)
inactive: locus YBR229C, strain ROT2, stronger effect = lower value 1.01 | locus YCL029C, strain bik1, stronger effect = lower value 0.939 | locus YDL035C, strain GPR1, stronger effect = lower value 0.87 | locus YDL101C, strain DUN1, stronger effect = lower value 0.958 | locus YDL134C, strain PPH21, stronger effect = lower value 0.93 | locus YDL185W, strain tfp1, stronger effect = lower value 1.01 | locus YDR162C, strain NBP2, stronger effect = lower value 0.911 | locus YDR318W, strain mcm21, stronger effect = lower value 0.946 | locus YDR388W, stronger effect = lower value 0.976 | locus YEL061C, strain CIN8, stronger effect = lower value 0.971 | locus YER110C, stronger effect = lower value 1.01 | locus YER167W, strain BCK2, stronger effect = lower value 1.01 | locus YGL078C, strain dbp3, stronger effect = lower value 0.973 | locus YGR135W, strain pre9, stronger effect = lower value 0.953 | locus YGR252W, strain gcn5, stronger effect = lower value 0.78 | locus YHR079C, strain IRE1 (second series), stronger effect = lower value 0.98 | [2] 0.935 | locus YHR094C, strain hxt1, stronger effect = lower value 1 | locus YHR200W, strain rpn10, stronger effect = lower value 1 | locus YIL125W, strain kgd1, stronger effect = lower value 0.99 | locus YIR030C, strain dcg1, stronger effect = lower value 0.998 | locus YJL134W, strain LCB3, stronger effect = lower value 1.02 | locus YJL168C, strain set2, stronger effect = lower value 0.999 | locus YJL187C, strain SWE1 (second series), stronger effect = lower value 0.867 | locus YJR043C, strain POL32, stronger effect = lower value 0.919 | [4] 0.931 | locus YJR075W, strain HOC1, stronger effect = lower value 0.967 | locus YKL009W, strain mrt4, stronger effect = lower value 0.972 | locus YKL068W, stronger effect = lower value 1.01 | locus YKL085W, strain MDH1 (second series), stronger effect = lower value 1.01 | locus YKL085W, strain MDH1, stronger effect = lower value 1.01 | locus YLR058C, strain SHM2, stronger effect = lower value 0.902 | locus YLR102C, strain apc9, stronger effect = lower value 0.998 | [5] 0.995 | locus YLR342W, strain FKS1 (second series), stronger effect = lower value 0.854 | locus YLR371W, strain rom2, stronger effect = lower value 0.992 | locus YML016C, strain PPZ1, stronger effect = lower value 1.03 | locus YML032C, strain rad52, stronger effect = lower value 0.977 | locus YML124C, strain tub3, stronger effect = lower value 0.998 | locus YMR078C, strain ctf18, stronger effect = lower value 1.01 | locus YMR263W, strain SAP30, stronger effect = lower value 0.915 | locus YMR307W, strain GAS1, stronger effect = lower value 1.13 | locus YNL067W, strain RPL9B, stronger effect = lower value 0.933 | [6] 0.903 | locus YNL250W, strain rad50, stronger effect = lower value 1.02 | locus YNL271C, strain bni1, stronger effect = lower value 0.976 | locus YNL298W, strain CLA4, stronger effect = lower value 0.944 | locus YNR052C, strain pop2, stronger effect = lower value 0.988 | locus YOL006C, strain TOP1, stronger effect = lower value 0.764 | locus YOL012C, strain htz1 0.57 | locus YOR061W, strain CKA2, stronger effect = lower value 0.987 | locus YOR069W, strain VPS5, stronger effect = lower value 0.956 | locus YOR136W, strain idh2, stronger effect = lower value 0.976 | [7] 0.954 | locus YOR316C, strain cot1, stronger effect = lower value 0.999 | [8] 1.04 | locus YPR119W, strain clb2, stronger effect = lower value 0.993 | locus YPR141C, strain kar3, stronger effect = lower value 1.01 | locus YPR163C, strain tif3, stronger effect = lower value 0.921 | locus YPR167C, strain met16, stronger effect = lower value 0.989 | strain wtn01, stronger effect = lower value 0.908
0.311 (active) and 0.959 (inactive): [1]
active: locus YBR021W, strain FUR4, stronger effect = lower value 0.186 | locus YDL074C, strain BRE1, stronger effect = lower value 0.653 | locus YDL192W, strain arf1, stronger effect = lower value 0.82 | locus YDR101C, strain arx1, stronger effect = lower value 0.883 | locus YDR502C, strain sam2, stronger effect = lower value 0.917 | locus YER155C, strain BEM2, stronger effect = lower value 0.745 | locus YGL086W, strain mad1, stronger effect = lower value 0.853 | locus YGL248W, strain PDE1, stronger effect = lower value 0.865 | locus YHR129C, strain ARP1, stronger effect = lower value 0.885 | locus YIL066C, strain RNR3, stronger effect = lower value 0.841 | locus YIL073C, strain SPO22, stronger effect = lower value 0.604 | locus YKL190W, strain CNB1, stronger effect = lower value 0.761 | locus YKR001C, strain vps1, stronger effect = lower value 0.337 | locus YLR039C, strain RIC1, stronger effect = lower value 0.422 | locus YLR262C, strain YPT6, stronger effect = lower value 0.476 | locus YLR268W, strain sec22, stronger effect = lower value 0.812 | locus YLR330W, strain CHS5, stronger effect = lower value 0.822 | locus YLR418C, strain cdc73, stronger effect = lower value 0.632 | locus YMR223W, strain ubp8, stronger effect = lower value 0.871 | locus YNL153C, strain GIM3, stronger effect = lower value 0.808 | locus YNL233W, strain BNI4, stronger effect = lower value 0.652 | locus YNL307C, strain MCK1, stronger effect = lower value 0.585 | locus YOL147C, strain pex11, stronger effect = lower value 0.871 | locus YOR144C, strain elg1, stronger effect = lower value 0.901 | locus YOR184W, strain ser1, stronger effect = lower value 0.726
0.542 (active) and 0.952 (inactive): [3]
